This is an account of results in ChEMBL document CHEMBL5606458, “ASAP - ZIKV NS2B-NS3 protease fluorescence single point” (2024).

Structures are written as SMILES. Out of some 2,700 compounds screened, about 160 (5.9%) showed an effect of 50% or more. The sample as a whole holds a higher share of strong results than the screen did.

In this assay the target is Nonstructural protein 3 (Zika virus) (UniProt A0A024AXB9).
[1] abbreviates: PRVABC59, Concentration 15.0 uM, Number of replicates 1.0.

Chain of Nonstructural protein 3 (Zika virus) (A0A024AXB9 as listed by the source): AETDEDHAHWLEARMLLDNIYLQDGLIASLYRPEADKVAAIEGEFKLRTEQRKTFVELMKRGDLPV

Usually inhibition stands for the change of the read-out against control, counted positive when it falls. As for `CCCC[C@H](NC(C)=O)C(=O)N[C@H](C(=O)Nc1cccc(C(N)=O)c1)c1ccc(OCc2ccccc2)cc1`, the inhibition stood at 0.392% (PRVABC59, Concentration 49.5 uM, Number of replicates 2.0, Standard deviation 1.5133642763760644 %); 3.8% (PRVABC59, Concentration 99.01 uM, Number of replicates 2.0, Standard deviation 2.3397962878359877 %); 7.97% (PRVABC59, Concentration 198.0 uM, Number of replicates 2.0, Standard deviation 2.8724328178638086 %). For the molecule `O=C(NCc1ccc(-c2ccccc2)cc1)c1cc(Cl)ccc1NS(=O)(=O)c1ccc(Oc2ccccc2Cl)cc1`, the inhibition under setting [1] was 9%. `O=C(NCc1coc(-c2ccccc2)n1)c1cc(Cl)ccc1NS(=O)(=O)c1ccc(Oc2ccccc2Cl)cc1`: the inhibition under setting [1] came to 45.4%. With `O=C(NCc1nnc(-c2ccccc2)o1)c1cc(Cl)ccc1NS(=O)(=O)c1ccc(Oc2ccccc2Cl)cc1`, under setting [1], the inhibition is 54.2%. Take `O=C(NCc1ccccc1)c1cc(Cl)ccc1NS(=O)(=O)c1ccc(Oc2ccccc2Cl)cc1`: the inhibition under setting [1] is 11.2%. The same measure, in the same setting: the value for `O=C(NCc1ccccc1-c1ccccc1)c1cc(Cl)ccc1NS(=O)(=O)c1ccc(Oc2ccccc2Cl)cc1` was 13.1%. As to `O=C(NCc1cccc(-c2ccccc2)c1)c1cc(Cl)ccc1NS(=O)(=O)c1ccc(Oc2ccccc2Cl)cc1`, the inhibition under setting [1] is 54.4%. For the molecule `Cn1cccc(CN2CCC(c3c[nH]c4cccnc34)CC2)c1=O`, the inhibition is -0.869% (PRVABC59, Concentration 49.5 uM, Number of replicates 2.0, Standard deviation 0.07177165759495889 %); 1.77% (PRVABC59, Concentration 99.01 uM, Number of replicates 2.0, Standard deviation 0.38070186159308106 %); 3.27% (PRVABC59, Concentration 198.0 uM, Number of replicates 2.0, Standard deviation 0.010921765735719036 %). For the molecule `O=C(c1cc(Cl)ccc1NS(=O)(=O)c1ccc(Oc2ccccc2Cl)cc1)N1CCNC(=O)C12CCCCC2`, under setting [1], the inhibition came out at 17.6%.

`COc1ccccc1[C@H](C)NC(=O)C1CCN(c2ccc(C=O)cc2)CC1`: under “PRVABC59, Concentration 10.0 uM, Number of replicates 1.0”, the inhibition is 25.4%. Turning to `Cc1cc(CO)c2cccc(NCc3ccc(C(N)=O)cc3)c2n1`, the inhibition is -7.9% (PRVABC59, Concentration 49.95 uM, Number of replicates 2.0, Standard deviation 0.6911398690966805 %) and -2.82% (PRVABC59, Concentration 99.9 uM, Number of replicates 2.0, Standard deviation 1.6597447488203414 %). With `Cc1cc(N)cc(CNc2cccc3c(CO)cc(C)nc23)c1`, the inhibition came to 36.2% (PRVABC59, Concentration 49.95 uM, Number of replicates 2.0, Standard deviation 0.17563299841544527 %) and 52.6% (PRVABC59, Concentration 99.9 uM, Number of replicates 2.0, Standard deviation 0.025091199030293523 %). With `Cc1cc(N)cc(CNC(=O)Cc2cccc3c(CO)cc(C)nc23)c1`, the inhibition came out at 7.61% (PRVABC59, Concentration 49.95 uM, Number of replicates 2.0, Standard deviation 1.6254724488978287 %) and 31.2% (PRVABC59, Concentration 99.9 uM, Number of replicates 2.0, Standard deviation 2.5640510708053585 %). Turning to `Cc1cc(N)cc(CNC(=O)c2cccc(Cc3cccc4c(CO)cc(C)nc34)c2)c1`, the inhibition came to 22.4% (PRVABC59, Concentration 49.95 uM, Number of replicates 2.0, Standard deviation 0.660675115468642 %) and 46.9% (PRVABC59, Concentration 99.9 uM, Number of replicates 2.0, Standard deviation 1.0067445744655332 %).

With `Cc1cc(N)cc(CNC(=O)c2ccccc2Cc2cccc3c(CO)cc(C)nc23)c1`, the inhibition was found to be 34.6% (PRVABC59, Concentration 49.95 uM, Number of replicates 2.0, Standard deviation 0.03145975642768365 %) and 60.7% (PRVABC59, Concentration 99.9 uM, Number of replicates 2.0, Standard deviation 1.7408307334956623 %).

Turning to `Cc1cc(CO)c2cccc(NCc3ccc(S(N)(=O)=O)cc3)c2n1`, the inhibition (PRVABC59, Concentration 49.95 uM, Number of replicates 2.0, Standard deviation 2.3986730749821903 %) was -5.11% and the inhibition (PRVABC59, Concentration 99.9 uM, Number of replicates 2.0, Standard deviation 1.886822696290366 %) is -8.96%. `Cc1c(C(=O)N2CCC(n3cc(CO)nn3)CC2)[nH]c2cc(Cl)cc(Cl)c12`: the inhibition (PRVABC59, Concentration 49.5 uM, Number of replicates 2.0, Standard deviation 1.4208906347015848 %) is 4.02%; the inhibition (PRVABC59, Concentration 99.01 uM, Number of replicates 2.0, Standard deviation 0.494827603753062 %) was determined as 9.8%; the inhibition (PRVABC59, Concentration 198.0 uM, Number of replicates 2.0, Standard deviation 0.23449629857012413 %) is 15.6%. In the case of `Cc1cc(CO)c2cccc(Cc3cccc(C(=O)Nc4cc(C)on4)c3)c2n1`, the inhibition runs as follows: (PRVABC59, Concentration 49.95 uM, Number of replicates 2.0, Standard deviation 0.5505632705734445 %) 18.4%; (PRVABC59, Concentration 99.9 uM, Number of replicates 2.0, Standard deviation 1.053935557806211 %) 51.2%. With `Cc1cc(CO)c2cccc(CC(=O)Nc3cc(C)[nH]n3)c2n1`, the inhibition came to 0.209% (PRVABC59, Concentration 49.95 uM, Number of replicates 2.0, Standard deviation 1.1960706203468343 %) and 7.1% (PRVABC59, Concentration 99.9 uM, Number of replicates 2.0, Standard deviation 0.6463869966486608 %). As for `Cc1cc(CO)c2cccc(Cc3ccccc3C(=O)Nc3cc(C)on3)c2n1`, the inhibition is -2.77% (PRVABC59, Concentration 49.95 uM, Number of replicates 2.0, Standard deviation 0.7445712834152752 %) and 0.512% (PRVABC59, Concentration 99.9 uM, Number of replicates 2.0, Standard deviation 1.0119877161772735 %). `Cc1cc(CO)c2cccc(CC(=O)Nc3cc(C)on3)c2n1`: the inhibition (PRVABC59, Concentration 49.95 uM, Number of replicates 2.0, Standard deviation 1.089187856250299 %) was 91.5% and the inhibition (PRVABC59, Concentration 99.9 uM, Number of replicates 2.0, Standard deviation 0.03053454880917251 %) was 93.2%. Take `Cc1cc(CO)c2cccc(CC(=O)Nc3cc(O)[nH]n3)c2n1`: the inhibition is -5.29% (PRVABC59, Concentration 49.95 uM, Number of replicates 2.0, Standard deviation 0.5293246306718348 %) and 1.86% (PRVABC59, Concentration 99.9 uM, Number of replicates 2.0, Standard deviation 0.9008701737196211 %). Turning to `Cc1cc(CO)c2cccc(Cc3cccc(C(=O)Nc4cc(C)[nH]n4)c3)c2n1`, the inhibition (PRVABC59, Concentration 49.95 uM, Number of replicates 2.0, Standard deviation 3.093641395210206 %) stood at 6.52% and the inhibition (PRVABC59, Concentration 99.9 uM, Number of replicates 2.0, Standard deviation 2.134087804085351 %) is 9.51%.
